The nature of test [1]: qHTS assay to identify small molecule antagonists of the estrogen related receptor (ERR) signaling pathway from Tox21 library - cell viability counter screen (AID 1224834). Further: nearly all actives have a fitted effect of over 30% in size. The following applies: ERR reporter cells viability, CellTiter-Fluor, 17.5 h; series mostly up to 92.4 µM. In a few lines:
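CellTiter-Fluor fluorescence, read after 30 min at 37 C, measures viability of ERR cells. Cells plated at 2,000/well and incubated 6 h before pin-tool compound addition, then exposed 17.5 hours at 37 C.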
In general terms: In qHTS, concentration-response curves come from the screen itself.

In test [2] the target is Luciferin 4-monooxygenase (Photinus pyralis) (UniProt P08659). The test can be described thus: qHTS assay to identify small molecule inhibitors of firefly luciferase (AID 1224835). Further: nearly all actives have a fitted effect of over 25% in size. To be noted: purified P. pyralis luciferase, luminescence inhibition; series mostly up to 115 µM. Put shortly: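 Quantitative HTS format; KM concentrations of both substrates. Purified P. pyralis FLuc activity quantified from luminescence images.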
Chain of Luciferin 4-monooxygenase (Photinus pyralis) (P08659 whole entry, looked up): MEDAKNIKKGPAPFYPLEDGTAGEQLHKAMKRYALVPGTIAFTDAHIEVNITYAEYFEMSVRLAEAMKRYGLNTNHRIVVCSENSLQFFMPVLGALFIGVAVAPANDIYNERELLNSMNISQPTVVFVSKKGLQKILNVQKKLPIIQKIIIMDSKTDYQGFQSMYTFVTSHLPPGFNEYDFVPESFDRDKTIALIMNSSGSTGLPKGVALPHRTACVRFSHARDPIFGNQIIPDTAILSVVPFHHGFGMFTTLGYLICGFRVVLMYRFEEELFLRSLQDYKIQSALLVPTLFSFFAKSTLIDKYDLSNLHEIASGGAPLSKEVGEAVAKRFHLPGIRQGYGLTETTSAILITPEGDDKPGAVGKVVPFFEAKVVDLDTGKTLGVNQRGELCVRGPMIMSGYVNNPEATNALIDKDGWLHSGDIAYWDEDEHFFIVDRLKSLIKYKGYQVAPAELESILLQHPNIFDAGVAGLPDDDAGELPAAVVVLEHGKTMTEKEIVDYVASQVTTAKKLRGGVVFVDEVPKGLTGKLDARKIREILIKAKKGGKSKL

Test [3] is described as follows: qHTS assay to identify small molecule agonists of the constitutive androstane receptor (CAR) signaling pathway - cell viability counter screen (AID 1224836). Further: nearly all actives have a fitted effect of over 45% in size. The following applies: HepG2-CYP2B6-hCAR viability, CellTiter-Fluor, 23 h, PK11195 added to every well; series mostly up to 92.4 µM. In a few lines: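 Cell viability multiplexed with the CAR agonist screen: CellTiter-Fluor fluorescence after 23 hr at 37 C. HepG2-CYP2B6-hCAR cells got compounds at 15 concentrations with PK11195 at 0.75 uM final.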

Records with an inconclusive call do not appear. Values without a mark were called inactive. Active and inactive are the calls of the source. The call rests on the fitted dose curve; in most records, active means well fitted curve in the direction sought with a large enough effect in the repeat runs; inconclusive means weak or mixed curves; inactive means no such curve, though single readings can be large; an effect the other way counts as inactive or inconclusive.
On the % scale 0 is the no-effect control and ±100 the full control effect; potency means the concentration at half of the fitted maximal effect.

As to `C=CC(=O)OCCOC1C2CCC1C1CC=CC12` (centres undefined), the viability change, negative = cytotoxic in test [1] is -4.69% [at 19 µM]; in test [3] it was -2.57% [at 19 µM]. Also, in test [2], the activity change, negative = inhibition was -9.04% [at 23.6 µM].
With `CCc1cccc(CC)c1`, the Potency result in test [1], in test [2] and in test [3] was “inactive” each time.
Turning to `CN1CCN(C)CC1`, the Potency result in test [1], in test [2] and in test [3] was “inactive” in each case.
For the compound `Clc1ccc2c(Cl)ccnc2c1`, the Potency result in test [1] and in test [3] was “inactive” in each case.
For `CCC(O)CO` (centres undefined), the Potency entry in test [1], in test [2] and in test [3] was “inactive” each time.
Turning to `COc1cccc(-c2ccc(/C=C\CN3CCCCCC3)cc2Cl)c1`, the Potency entry in test [1], in test [2] and in test [3] was “inactive” each time.
`SC1CCCCC1`: the Potency entry in test [1], in test [2] and in test [3] was “inactive” in each case.
Take `CCOC(=O)[C@H](C)O`: the Potency entry in test [1], in test [2] and in test [3] was “inactive” in each case.
For `Cc1c[nH]c(=O)[nH]c1=O`, the Potency entry in test [1], in test [2] and in test [3] was “inactive” in each case.
On to `[Cl][Eu]([Cl])[Cl]`, for which the Potency entry in test [1] and in test [3] was “inactive” each time. In addition, the Potency in test [2] is 31.7 µM (active).
For `C=Cc1ccc(O)c(OC)c1`, the Potency result in test [1], in test [2] and in test [3] was “inactive” in each case.
For `CCCCCCCCCCCC(=O)Cl`, the Potency entry in test [1] and in test [3] was “inactive” each time. In addition, the Potency in test [2] is 39.9 µM (active).
As to `CCOc1nc(F)cc2nc(S(=O)(=O)Nc3c(Cl)cccc3C(=O)OC)nn12`, the Potency result in test [1] and in test [3] was “inactive” throughout.
Turning to `Clc1cccc(Cl)n1`, the Potency entry in test [1], in test [2] and in test [3] was “inactive” in each case.
In the case of `Cc1cccc(C)c1C`, the Potency entry in test [1], in test [2] and in test [3] was “inactive” in each case.
Turning to `CCSCC`, the Potency result in test [1], in test [2] and in test [3] was “inactive” throughout.
`CC(C)C(=O)C(C)C`: the Potency result in test [1], in test [2] and in test [3] was “inactive” in each case.
As for `c1ccc(-c2ccccc2-c2ccccc2)cc1`, the Potency entry in test [1], in test [2] and in test [3] was “inactive” in each case.
Turning to `CC/C=C(\C)C=O`, the Potency entry in test [1], in test [2] and in test [3] was “inactive” each time.
Turning to `O=C1CCC(=O)N1`, the Potency result in test [1], in test [2] and in test [3] was “inactive” throughout.
As to `CCCCNc1ccc(NCCCC)c2c1C(=O)c1ccccc1C2=O`, the viability change, negative = cytotoxic in test [1] is -12.4% [at 19 µM]; in test [3] it was -17.5% [at 19 µM].
Regarding `[Cl][Sc]([Cl])[Cl]`, the Potency entry in test [1] and in test [3] was “inactive” each time. Besides, the Potency in test [2] was 28.3 µM (active).
Consider `CC(C)(C)c1cc(CCC(=O)OCCSCCOC(=O)CCc2cc(C(C)(C)C)c(O)c(C(C)(C)C)c2)cc(C(C)(C)C)c1O`, for which the Potency result in test [1], in test [2] and in test [3] was “inactive” in each case.
For `CCCCCc1ccc(O)cc1`, the Potency result in test [1] and in test [3] was “inactive” each time. Moreover, the Potency in test [2] is 56.4 µM (active).
For `C=C(C)CCO`, the Potency entry in test [1], in test [2] and in test [3] was “inactive” each time.
In the case of `CCc1cccc(C)c1N(C(=O)C(=O)O)C(C)COC` (centres undefined), the Potency entry in test [1], in test [2] and in test [3] was “inactive” throughout.
As to `C/C(=N\[Si](C)(C)C)O[Si](C)(C)C`, the Potency result in test [1], in test [2] and in test [3] was “inactive” in each case.
On to `COCCC(=O)OC`, for which the Potency entry in test [1], in test [2] and in test [3] was “inactive” throughout.
For `CC/C(=C(/c1ccc(O)cc1)c1ccc(OCCN(C)C)cc1)c1ccccc1`, the values for the Potency in test [1] and in test [3] were 32 µM (active) and 40.3 µM (active), respectively. Further, the Potency result in test [2] is “inactive”.
For `CCCCCCCCSCc1cc(C)c(O)c(CSCCCCCCCC)c1`, in that order: “inactive”, “inactive” and “inactive”.
On the same counts, the results for `N#Cc1ccc(C/C(=N/NC(=O)Nc2ccc(OC(F)(F)F)cc2)c2cccc(C(F)(F)F)c2)cc1` are “inactive”, “inactive” and “inactive”.
For `Cc1ccc2sc3cccc(C)c3c2c1`, in that order: “inactive”, “inactive” and “inactive”.
Regarding `CN[C@H]1CC[C@@H](c2ccc(Cl)c(Cl)c2)c2ccc(S(N)(=O)=O)cc21`, the Potency in test [1] was 68.6 µM (active); in test [3], 61.1 µM (active). Moreover, the Potency result in test [2] was “inactive”.
On the same counts, the results for `CCC1(C)C(=O)N(Cl)C(=O)N1Cl` (centres undefined) are “inactive”, “inactive” and “inactive”.
On the same counts, the results for `CCCCCN=C(N)N/N=C/c1c[nH]c2ccc(OC)cc12` are 26.6 µM (active), 21.1 µM (active) and “inactive”.
For `CCN(CCC#N)c1ccc(N=Nc2ccc([N+](=O)[O-])cc2)cc1`, in that order: “inactive”, “inactive” and “inactive”.
Take `C/C=C/C(=O)C1=C(C)C=CCC1(C)C`: the Potency entry in test [1], in test [2] and in test [3] was “inactive” throughout.
With `COc1cc(OC)nc(NC(=O)NS(=O)(=O)Nc2ccccc2C(=O)N(C)C)n1`, the Potency entry in test [1], in test [2] and in test [3] was “inactive” throughout.
Take `COC(=O)c1ccc([N+](=O)[O-])cc1`: the Potency entry in test [1], in test [2] and in test [3] was “inactive” throughout.
For the compound `O=C1C=CC(=O)N1c1cccc(N2C(=O)C=CC2=O)c1`, the Potency in test [1] is 54.5 µM (active); in test [3], 61.1 µM (active).
For the compound `CC(=O)CC(N)=O`, the Potency result in test [1], in test [2] and in test [3] was “inactive” in each case.
With `CC(C)(c1ccc(Oc2ccc(N)cc2)cc1)c1ccc(Oc2ccc(N)cc2)cc1`, the Potency in test [2] was 22.4 µM (active).
In the case of `COc1ccc2ccccc2c1`, in test [2], the Potency result was “inactive”.
For `CCCCCCCCCCCCN1CCCC1=O`, the Potency in test [2] was 44.8 µM (active). For the same compound, the Potency entry in test [3] is “inactive”.
For `Nc1ccc(F)c([N+](=O)[O-])c1`, in that order: “inactive” and “inactive”.
On the same counts, the results for `C=C1C(CCl)(CCl)C2(Cl)C(Cl)C(Cl)C1(Cl)C2(Cl)Cl` (centres undefined) are “inactive” and “inactive”.
On to `Clc1nc(C(Cl)(Cl)Cl)c(Cl)c(Cl)c1Cl`, for which, in test [2], the Potency result was “inactive”.
Take `O=C(c1ccccc1)c1ccc(Cl)cc1`: the Potency result in test [1] and in test [3] was “inactive” throughout.
In the case of `Nc1ccc(Oc2cccc(Oc3ccc(N)cc3)c2)cc1`, the Potency in test [2] is 35.6 µM (active). Besides, the Potency result in test [3] was “inactive”.
Consider `C=Cc1ccncc1`, for which the Potency result in test [1] and in test [3] was “inactive” each time.
Take `CCN(CC)c1ccc(C=O)cc1`: the Potency result in test [1] and in test [3] was “inactive” in each case.
Take `O=c1[nH]cccc1O`: the Potency result in test [2] and in test [3] was “inactive” in each case.
`O=C(Nc1ccc([N+](=O)[O-])cc1)Nc1ccc([N+](=O)[O-])cc1` (tested in a mixture with another compound): the Potency entry in test [2] and in test [3] was “inactive” in each case.
Turning to `Nc1ccc(Cl)c([N+](=O)[O-])c1`, the Potency result in test [2] and in test [3] was “inactive” throughout.
As for `O=C1OC(O)C(C(Cl)Cl)=C1Cl` (centres undefined), the Potency result in test [2] and in test [3] was “inactive” each time.
As to `Nc1cccnc1N`, in test [2], the Potency result was “inactive”.
On to `CCCCCCCC/C=C\CCCCCCCC(=O)N(CCO)CCO`, for which, in test [2], the Potency result was “inactive”.
Take `CCN(CC)c1ccc(C=O)c(O)c1`: the Potency result in test [1] and in test [3] was “inactive” throughout.
As for `O=C1OC2(c3ccccc31)c1ccc(O)c(Br)c1Oc1c2ccc(O)c1Br`, in test [2], the Potency was 35.6 µM (active).
On to `CCOC(=O)C1=NN(c2ccc(Cl)cc2Cl)C(C)(C(=O)OCC)C1` (centres undefined), for which the Potency result in test [2] and in test [3] was “inactive” each time.
Regarding `Cc1cccc2c1ccc1ccccc12`, the Potency result in test [1] and in test [3] was “inactive” in each case.
On to `CC(C)(C)c1ccc(OC2CCCCC2O)cc1` (centres undefined), for which the Potency in test [2] was 31.7 µM (active). In addition, the Potency entry in test [3] was “inactive”.
On the same counts, the results for `CCCCCCCCCC[N+](C)(CCCCCCCCCC)CCC[Si](OC)(OC)OC` are 79.6 µM (active) and “inactive”.
For `CCCCCCCC1CCC(=O)O1` (centres undefined), the Potency result in test [2] is “inactive”.
As to `COc1cc([C@@H]2c3cc4c(cc3[C@@H](O[C@@H]3O[C@@H]5CO[C@@H](C)O[C@H]5[C@H](O)[C@H]3O)[C@H]3COC(=O)[C@H]23)OCO4)cc(OC)c1O`, the Potency entry in test [2] and in test [3] was “inactive” each time.
Turning to `CC(=O)N(C)C`, the Potency entry in test [2] is “inactive”.
As for `CCC(C)(C)c1ccc(CC(C)CN2C[C@@H](C)O[C@@H](C)C2)cc1` (some centres undefined), the Potency result in test [2] and in test [3] was “inactive” in each case.
Consider `Nc1cc([N+](=O)[O-])cc(Cl)c1O`, for which the Potency entry in test [2] and in test [3] was “inactive” in each case.
For `ClC(c1ccccc1)(c1ccccc1)c1ccccc1`, the Potency result in test [2] and in test [3] was “inactive” throughout.
`O[Si](c1ccccc1)(c1ccccc1)c1ccccc1`: the Potency result in test [2] and in test [3] was “inactive” each time.
For the compound `CC1=CC[C@@H](C(C)(C)O)CC1`, the Potency entry in test [2] and in test [3] was “inactive” throughout.
Take `Cc1ccc(N=Nc2c(O)ccc3ccccc23)c(C)c1`: in test [2], the Potency is 13.8 µM (active). The Potency entry in test [3] is “inactive”.
For the compound `O=C(NCc1ncc(C(F)(F)F)cc1Cl)c1c(Cl)cccc1Cl`, the Potency result in test [2] and in test [3] was “inactive” in each case.
In the case of `c1ccc2c(c1)-c1ccc3ccc4cccc5cc-2c1c3c45`, in test [2], the Potency is 11 µM (active).
Same read-out and setting: with `Cc1c(Cl)c(=O)oc2cc(O)ccc12` the entry was “inactive”; with `Nc1ccc(N)c([N+](=O)[O-])c1`, 35.6 µM (active).
Still for that read-out and setting: with `O=C1Cc2ccccc2C1` the entry was “inactive”.
Still for that read-out and setting: under `CC(=O)Nc1ccc(N=Nc2cc(C)ccc2O)cc1` stands 3.17 µM (active).
For the compound `CC/C=C\C/C=C\C/C=C\CCCCCCCC(=O)OC`, the Potency entry in test [2] and in test [3] was “inactive” throughout.
Regarding `O=S(=O)(c1ccc(OCc2ccccc2)cc1)c1ccccc1O`, in test [2], the Potency entry is “inactive”.
`CCOc1ccc([N+](=O)[O-])cc1`: in test [3], the Potency result was “inactive”.
